The source of these data is PubChem BioAssay (NCI).

The nature of the assay: NCI Yeast Anticancer Drug Screen. Data for the bub3 strain (AID 167). The settings on record: S. cerevisiae bub3 mutant strain, active compounds read high. As to the method: Growth inhibition of yeast strains with defined genetic alterations is measured as a screen for potential anti-cancer activity. Selected strains with alterations in DNA damage repair or cell cycle control were exposed to compounds and growth inhibition was measured relative to vehicle treated controls. The strain used in this assay is bub3

Setting [1] is: at 5.0 µM (retest, dose inferred, filed as 0.5).
[2] abbreviates: at 50.0 µM (retest, dose inferred, filed as 5.0).

Structures are written as SMILES. The panel holds about 79,000 compounds, 15% with a hit somewhere; the sample as a whole holds those more often. Values without a mark were called inactive. The source made the active and inactive calls. Cut-off read from the data, not from the text of the source: active = growth inhibition above about 70%; inactive = the rest.

For the compound `CC(C)(Sc1cc(Cl)c(Cl)c(Cl)c1)C(=O)OCCN1CCOCC1`, the growth inhibition under setting [1] is 76% (active), the growth inhibition under setting [2] is 92% (active) and the growth inhibition (at 50.0 µM) is 99.2% (active).

For the compound `Cc1ccc(/C=C/C(=O)c2cc(CN(C)C)c(O)c(CN(C)C)c2)cc1`, the growth inhibition reads like this: under setting [1], 3%; under setting [2], 8%; (at 50.0 µM) -3.35%.

On to `S=c1nc(N2CCCCC2)ss1`, for which the growth inhibition was 17% under setting [1], 97% (active) under setting [2] and 46.5% (at 50.0 µM).

`Cc1ccc2nc(C[n+]3ccc4ccccc4c3)ccc2c1`: the growth inhibition reads like this: under setting [1], -1%; under setting [2], 38%; (at 50.0 µM) 43%.

As for `O=C(O)C1CC2C3(Cl)C(Cl)=C(Cl)C(Cl)C2(CC1c1c2ccc(=O)c(O)c-2oc2c(O)c(O)ccc12)C3(Cl)Cl` (configuration not stated), the growth inhibition is -2% under setting [1], 96% (active) under setting [2] and 46.2% (at 50.0 µM).

`CCCC(=O)Oc1ccc(-c2ccccc2Br)cc1`: the growth inhibition under setting [1] is 18%, the growth inhibition under setting [2] is 74% (active) and the growth inhibition (at 50.0 µM) is 92.7% (active).

In the case of `CCOC(=O)/C(=C\c1ccc(-c2ccccc2)cc1)C(C)=O`, the growth inhibition is, setting by setting: under setting [1], 16%; under setting [2], 96% (active); (at 50.0 µM) 66.9%.

Turning to `CC(=O)OCC1OC(OC(C)=O)C(On2nnc3c(-c4ccccc4)c(C)nn32)C(OC(C)=O)C1OC(C)=O` (configuration not stated), the growth inhibition runs as follows: under setting [1], -1%; under setting [2], 59%; (at 50.0 µM) 16.1%.

Regarding `O=C(Nc1ccccc1)OCCc1ccc(Br)cc1`, the growth inhibition is -5% under setting [1], 7% under setting [2] and 6.1% (at 50.0 µM).

Take `C#CC(C)(C)Nc1c2ccccc2nc2ccccc12`: the growth inhibition reads like this: under setting [1], -2%; under setting [2], 98% (active); (at 50.0 µM) 97.5% (active).

In the case of `O=C(/C=C/c1ccccc1)C1(c2ccccc2)CC1`, the growth inhibition by setting is: under setting [1], -58%; under setting [2], 39%; (at 50.0 µM) 44.5%.

As to `CN(C)c1ccc(/C=N/N=C(\C#N)[S][Sn]([Cl])([c]2ccccc2)[c]2ccccc2)cc1`, the growth inhibition is 98% (active) under setting [1], 95% (active) under setting [2] and 97% (active) (at 50.0 µM).

In the case of `CN(C)c1ccc(C(c2cc3c(cc2O)OCO3)N2CCCCC2)cc1` (configuration not stated), the growth inhibition was -5% under setting [1], 97% (active) under setting [2] and 99.3% (active) (at 50.0 µM).

`CC1(C)CC([P+](c2ccccc2)(c2ccccc2)c2ccccc2)=NN1`: the growth inhibition is 71% (active) under setting [1], 91% (active) under setting [2] and 83.5% (active) (at 50.0 µM).
